Most compounds without a hit are left out; they make up all but 8.1% or so of the library.
KB-3-1 tox = KB-3-1 parental cell cytotoxicity; actives 1.4% (n = 400,000); AID 1347075; KB-3-1 viability, CellTiter-Glo ATP luminescence, 72 h; Potency, µM (doses to about 46.1 µM), most hits filed as cytotoxic; note: % is set by controls: 0 for no effect and ±100 for the full control effect; nearly all actives have a fitted effect of over 60% in size
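Multi-concentration cytotoxicity screen in KB-3-1 cells grown in DMEM lacking phenol red with 10% FBS. After 72 h at 37 °C with compound, ATP-dependent luminescence was recorded.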
KB-V1 cytotox = kills drug-selected multidrug resistant KB-V1 cells. KB-V1 MDR cells viability, CellTiter-Glo, 72 h. AID 1347076. Potency, µM (top dose mostly 46.1 µM), usual class: cytotoxic. actives 3.4% (n = 400,000); note: % is set by controls: 0 for no effect and ±100 for the full control effect; nearly all actives have a fitted effect of over 60% in size
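Following 72 h at 37 degrees C with compound, KB-V1 cell viability was read by CellTiter-Glo luminescence, medium being phenol-red-free DMEM plus 10% FBS; concentration-response parameters came from normalized, curve-fitted qHTS data.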
SW480 rereplic = induces DNA re-replication in SW480 colon adenocarcinoma cells; Potency, µM (series often up to 46.1 µM), without a hit: at the top dose re-replication activation, most hits filed as activators; actives 1.8% (n = 340,000); AID 624297; SW480 DNA re-replication, Hoechst DNA content imaging, 48 h; note: % of control where 0% means no effect; nearly all actives have a fitted effect of over 55% in size
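Cells (250 per well) received 23 nL compound or DMSO by pin tool and were kept 48 hr at 37 C, 5% CO2. Nuclei were then stained with Hoechst for 40 min and scanned for DNA content.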
MCF10A rerep = DNA re-replication induction in MCF 10a cells; AID 624296; MCF 10A DNA re-replication, Hoechst nuclear intensity, 48 h; Potency, µM (series often up to 46.1 µM), inactives show top-dose activity, positive = re-replication, actives largely listed as activators; actives 2.9% (n = 350,000); note: % of control where 0% means no effect; nearly all actives have a fitted effect of over 50% in size
ELG1 repair inh = inhibitors of ELG1-dependent DNA repair in HEK293T cells | Potency, µM (series often up to 46.1 µM), for inactives: top-dose activity change, negative = inhibition, actives largely listed as inhibitors | HEK293T ELG1-luciferase reporter, luminescence, 16 h; DNA damage induced by 5-fluorouridine | actives 2.3% (n = 330,000); note: % is set by controls: 0 for no effect and ±100 for the full control effect; nearly all actives have a fitted effect of over 55% in size
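HEK293T cells expressing luciferase-tagged ELG1 (2,000/well) received 5-Fluorouridine plus compound or DMSO for 16 hr at 37 °C. Luciferase was read by ONE-Glo luminescence after 30 min at room temperature.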
An asterisk follows results filed as active; [ ] = another dose, or the depositor's remark. Calls come from the whole dose curve; as a rule, active = well fitted curve in the direction sought with a large enough effect; inconclusive = small, poorly fitted or top-dose-only effect, or another doubt; inactive = no such curve, though single readings can be large; an effect the other way counts as inactive or inconclusive. Potency is the fitted concentration of half-maximal effect.

O=C(CS(=O)C(c1ccccc1)c1ccccc1)NO (configuration not stated) was read as SW480 rereplic 2.1% and MCF10A rerep 0.1%.
CCCCn1c(=O)c(C=Nc2cc([N+](=O)[O-])ccc2OC)c(O)n(CCCCl)c1=O was read as KB-3-1 tox inactive, KB-V1 cytotox inactive, SW480 rereplic -5.4%, MCF10A rerep 5.2% and ELG1 repair inh 20.6µM*.
Screening O=c1c2ccccc2nc(/C=C/c2ccc(O)cc2)n1-c1ccccc1O returned KB-3-1 tox 20.6µM*, KB-V1 cytotox inactive, SW480 rereplic 16.7%, MCF10A rerep 20.6µM* and ELG1 repair inh inconclusive.
For COC(=O)C1=C(c2cc3ccccc3s2)C[C@@H]2CC[C@H]1N2C(=O)N1CCC(O)CC1 the results were KB-3-1 tox inconclusive, KB-V1 cytotox inactive, SW480 rereplic 0.6% and MCF10A rerep 19.9%.
Screening COc1ccc(F)cc1CN1CCN(C(=O)CCC(=O)Nc2nnc(CC(C)C)s2)CC1 returned KB-3-1 tox inactive, KB-V1 cytotox inactive, SW480 rereplic inconclusive, MCF10A rerep 18.4µM* and ELG1 repair inh -0.8%.
`Cc1cc(C(=O)OCC(=O)Nc2ccccc2F)c(C)n1C1CC1` gave KB-3-1 tox inactive, KB-V1 cytotox inactive, SW480 rereplic 1.5%, MCF10A rerep 8.7% and ELG1 repair inh inconclusive.
`COC(=O)C1=C(c2cc3ccccc3s2)C[C@@H]2CC[C@H]1N2C(=O)NC1CCCCC1` gave KB-3-1 tox inconclusive, KB-V1 cytotox inconclusive, SW480 rereplic inconclusive and MCF10A rerep 20.6µM*.
`Cc1nn(Cc2ccccc2)c(Cl)c1C(=O)OC(C)C(=O)Nc1ccc(F)cc1Cl` (configuration not stated) gave KB-3-1 tox inactive, KB-V1 cytotox 3.26µM*, SW480 rereplic 6.6%, MCF10A rerep 20.6µM* and ELG1 repair inh -34.8%.
For CN(CC1COc2ccccc2O1)c1nc(-c2cccnc2)nc2ccccc12 (configuration not stated) the results were KB-3-1 tox inconclusive, KB-V1 cytotox inconclusive, SW480 rereplic 14.4%, MCF10A rerep inconclusive and ELG1 repair inh 16.4µM*.
`COc1ccc(C(=O)c2c(C)n(CCN3CCOCC3)c3ccccc23)cc1` gave SW480 rereplic inconclusive and MCF10A rerep 12.8%.
Screening Cc1cc(C)c(N)cc1C returned KB-3-1 tox inactive, KB-V1 cytotox inactive, SW480 rereplic inconclusive, MCF10A rerep inconclusive and ELG1 repair inh 15.5%.
For Clc1ccccc1Cl the results were SW480 rereplic -8.5% and MCF10A rerep -1.0%.
`O=C(CN1CCCCC1)NNC(=O)c1cccc(Br)c1` gave KB-3-1 tox inactive, KB-V1 cytotox inactive, SW480 rereplic -7.4%, MCF10A rerep -34.3% and ELG1 repair inh 6.8%.
Screening OCCCc1ccc(O)c(O)c1 returned KB-3-1 tox inactive, KB-V1 cytotox inactive, SW480 rereplic 6.1%, MCF10A rerep -0.6% and ELG1 repair inh 10.6%.
`CCC1(CC)C(=O)NC(=O)NC1=O` gave SW480 rereplic 0.8% and MCF10A rerep -4.0%.
Screening Cc1cccnc1 returned KB-3-1 tox inactive, KB-V1 cytotox inactive, SW480 rereplic -55.9%, MCF10A rerep 17.6% and ELG1 repair inh 10.3%.
COc1ccc(CN2CCN(C(=O)COc3cccc(C)c3)CC2)c(OC)c1 was read as KB-3-1 tox inactive, KB-V1 cytotox 2.31µM*, SW480 rereplic inconclusive, MCF10A rerep 18.7% and ELG1 repair inh -27.5%.
For O=c1[nH]c2ccccc2n1C1CCN(C(c2ccccc2)c2nnnn2-c2ccc3c(c2)OCCO3)CC1 (configuration not stated) the results were KB-3-1 tox inconclusive and KB-V1 cytotox 16.4µM*.
For Cc1ccc(NC(=O)CCCn2c(=O)oc3ccccc32)c(O)c1 the results were KB-3-1 tox inactive, KB-V1 cytotox inactive, SW480 rereplic -11.0%, MCF10A rerep -33.8% and ELG1 repair inh 8.1%.
CCC12CN3CC(CC)(CN(C1)C3c1ccccn1)C2=O (configuration not stated) was read as KB-3-1 tox inactive and KB-V1 cytotox inactive.
`Cc1ccccc1-n1c(/C=C/c2ccccn2)nc2ccccc2c1=O` gave KB-3-1 tox inactive, KB-V1 cytotox inconclusive, SW480 rereplic 26.8%, MCF10A rerep 18.4µM* and ELG1 repair inh inconclusive.
Screening O=C1NC2C(=CC(O)C(O)C2O)c2cc3c(cc21)OCO3 (configuration not stated) returned KB-3-1 tox 3.26µM*, KB-V1 cytotox 2.31µM*, SW480 rereplic 22.6% and MCF10A rerep inconclusive.
Screening CC(C)C[C@H]1C(=O)N2CCCC2[C@]2(O)O[C@](NC(=O)[C@@H]3C=C4c5cccc6[nH]c(Br)c(c56)C[C@H]4N(C)C3)(C(C)C)C(=O)N12 (some centres not stated) returned SW480 rereplic 9.5% and MCF10A rerep 14.4%.
Screening COc1ccc2[nH]c(C)c(CCNCc3cc(OC)c(OC)c(OC)c3)c2c1 returned KB-3-1 tox inactive, KB-V1 cytotox inconclusive, SW480 rereplic -11.4%, MCF10A rerep 12.2% and ELG1 repair inh 0.0%.
`COC(=O)[C@@]1(C)CC[C@]2(C)CC[C@@]3(C)C(=CC(=O)C4[C@@]5(C)CC[C@H](O)C(C)(C)[C@@H]5CC[C@]43C)[C@H]2C1` (some centres not stated) gave KB-3-1 tox inactive, KB-V1 cytotox inconclusive, SW480 rereplic -72.3%, MCF10A rerep 2.5% and ELG1 repair inh inconclusive.
For O=C1NC2C(O)C(O)C(O)C(O)C2c2cc3c(c(O)c21)OCO3 (configuration not stated) the results were KB-3-1 tox inconclusive, KB-V1 cytotox 0.517µM*, SW480 rereplic 16.6% and MCF10A rerep 14.2%.
`Cc1cc(Br)c(NC(=O)CN2CC=C(c3ccccc3)CC2)c(Br)c1` gave KB-3-1 tox inactive, KB-V1 cytotox inactive, SW480 rereplic inconclusive, MCF10A rerep inconclusive and ELG1 repair inh inconclusive.
For CCOC(=O)c1c(C)c(P(=S)(N2CCOCC2)N2CCOCC2)n(C)c1C the results were KB-3-1 tox inactive, KB-V1 cytotox inactive, SW480 rereplic -3.7%, MCF10A rerep 2.7% and ELG1 repair inh 16.4µM*.
C/C(CC(c1ccccc1)c1c(O)c2ccccc2oc1=O)=N\NC(N)=S (configuration not stated) was read as KB-3-1 tox inactive, KB-V1 cytotox inconclusive, SW480 rereplic 16.4µM*, MCF10A rerep -31.0% and ELG1 repair inh -3.4%.

Screening results from PubChem BioAssay.
